Screens as filed in PubChem BioAssay.
ALDH1A1 inh: qHTS Assay for Inhibitors of Aldehyde Dehydrogenase 1 (ALDH1A1); Aldehyde dehydrogenase 1A1 (Homo sapiens), P00352; Purified ALDH1A1, NADH fluorescence, propionaldehyde substrate; Potency, µM (series often up to 75.3 µM), for the others: at the top dose activity, negative = inhibition, hits mostly inhibitors; 220,000 tested, 7.3% active;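 also: potency is read from the fitted curve at half-maximal effect; plate controls were no enzyme wells and a reference inhibitor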
PNC assembly inh: High Content Assay for Compounds that inhibit the Assembly of the Perinucleolar Compartment. PC3M PTB-GFP, PNC prevalence imaging, 16 h; active compounds read low. activity change (PNC), negative = inhibition, % at 10 µM. 140,000 tested, 3.1% active;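 active = readout at or below -70, meaning at least 70% loss of cells showing the perinucleolar compartment, a nuclear body marking cancer cells; inconclusive = readout between -30 and a set limit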;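 also: plate controls were DMSO wells for no effect and camptothecin positive control wells for full effect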
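Read-out is percentage of cells bearing a perinucleolar compartment, from automated 20x imaging of fixed, Hoechst-stained PC3M PTB-GFP cells. Cells were seeded 4 h, then exposed 16 h to compound (23 nl of library stock) in duplicate plates.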
HPGD inh: qHTS Assay for Inhibitors of HPGD (15-Hydroxyprostaglandin Dehydrogenase); 15-hydroxyprostaglandin dehydrogenase [NAD(+)] (Homo sapiens), P15428; purified HPGD, NADH fluorescence kinetic, PGE2 substrate; Potency, µM, for the others: at the highest dose activity change, negative = inhibition, hits mostly inhibitors; 150,000 tested, 4.3% active; AID 894, 2007; also: potency is read from the fitted curve at half-maximal effect
Target sequence (P15428 whole entry, looked up): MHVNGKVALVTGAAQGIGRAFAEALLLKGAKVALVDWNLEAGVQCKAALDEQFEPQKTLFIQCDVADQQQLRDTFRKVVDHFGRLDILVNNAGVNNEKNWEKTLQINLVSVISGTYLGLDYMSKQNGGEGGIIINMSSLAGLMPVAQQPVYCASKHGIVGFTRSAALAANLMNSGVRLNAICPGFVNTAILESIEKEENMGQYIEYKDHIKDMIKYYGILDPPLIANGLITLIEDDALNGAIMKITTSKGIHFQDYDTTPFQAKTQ
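NADH formation kinetics: reaction with 30 uM PGE2 and 1 mM NAD+ (final), 20 nM enzyme, Tris-HCl pH 8 with Tween 20, after 15 min compound preincubation at room temperature. Fluorescence change, last versus first of five reads.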
Starred values were filed as active, the others as inactive; u = inconclusive; x = no result shown; [ ] = dose if it differs, or a comment. A selection: hits, their analogues and other compounds. The true share with any hit is near 11%. Unless noted, calls follow the shape of the dose curve; as a rule, active = well fitted inhibition curve with a large enough effect (not every such curve was filed as active); inconclusive = small, poorly fitted or top-dose-only effect, or another doubt; inactive = no such curve, though single readings can be large or run the other way. Unless noted, % is scaled to controls: 0 for no effect and ±100 for the full control effect.

SMILES | ALDH1A1 inh | PNC assembly inh | HPGD inh
O=C(NCc1cccc(C(F)(F)F)c1)c1cc(Cl)ccc1Cl | 6.8% | -108.3* | 28.2µM*
COC(=O)c1ccc(N2C(=O)C3CC=CC(C)C3C2=O)cc1 (stereo not drawn) | -7.7% | x | x
S=C(NCC1CCCO1)Nc1ccc(Cl)c(Cl)c1 (stereo not drawn) | -10.1% | x | x
CC1=C(C#N)C(Nc2ccc(Cl)cn2)(C(F)(F)F)C(=O)N1 (stereo not drawn) | -0.1% | 6.8 | -1.2%
COc1ccc(CSc2nc3ccccc3[nH]2)cc1 | -0.1% | 27.0 | -20.2%
c1ccc(-c2nc(-c3ccco3)cs2)nc1 | u | -100.0* | -10.0%
O=C(CCc1nc(-c2ccccc2)no1)NCc1ccco1 | u | -5.0 | u
CCOC(=O)/C(=N\Nc1cc(C(F)(F)F)ccc1Cl)N(CC)CC | 0.9% | u | -3.7%
Cc1c(Cc2ccccc2)sc(/N=C/c2ccc3ccccc3c2)c1C(N)=O | u | -103.3* | u
Cc1cnc(C(=O)Nc2ccc(F)cc2)cn1 | 31.6µM* | 34.7 | -22.6%
CCOC(=O)C1CCCN(C(=O)c2sc3nc(-c4ccc(OC)cc4)cn3c2C)C1 (stereo not drawn) | u | 10.3 | -17.1%
Cc1ccc(NC(=O)COC(=O)CCc2ccc(S(=O)(=O)N3CCOCC3)cc2)c(C)c1 | 11.8% | x | x
CS(=O)(=O)N(Cc1ccc(C(=O)NCCSCc2ccco2)cc1)c1ccccc1 | 14.3% | -6.8 | u
CCCN(C(=O)CSc1nnc(-c2ccoc2C)n1N)C1CCS(=O)(=O)C1 (stereo not drawn) | 20µM* | u | -20.0%
CCCNC(=O)CCC(=O)Nc1ncc(-c2ccc(C)cc2)n1C | 11.7% | -11.0 | -5.3%
O=C(NC(=S)Nc1nc(-c2ccccc2)cs1)c1cccnc1 | 8.91µM* | x | x
COc1ccc(CCNC(=O)CN(c2ccc(OC)c(OC)c2)S(C)(=O)=O)cc1 | -7.4% | -139.2* | -4.1%
COc1ccc(C)cc1-n1[nH]nnc1=S | 10µM* | x | x
CCOC(=O)C1CCN(C(=O)COc2cccc(C)c2)CC1 | -5.7% | -84.8* | -10.8%
O=c1oc2ccccc2cc1O | 0.6% | x | 17.8µM*
COC(=O)C1(Cc2ccccc2)C2c3cc(C(=O)N4CCCC4)n(Cc4ccc(OC(F)(F)F)cc4)c3CC2CN1C(=O)c1ccccc1 (stereo not drawn) | 0.6% | x | -18.6%
COc1ccc(OC(C)C(=O)N2CCCc3ccccc32)cc1 (stereo not drawn) | 0.6% | x | x
COCCNC(=O)/C(C#N)=C/c1cccc(/C=C(\C#N)C(=O)NCCOC)c1 | u | u | 25.1µM*
COC(=O)[C@@]1(Cc2ccc(OC)cc2)[C@H]2c3cc(C(=O)N4CCCC4)n(CCc4c[nH]c5ccc(OC)cc45)c3C[C@H]2CN1C(=O)c1ccccc1 | u | x | -9.8%
COc1cccc(/C=N/NC(=O)c2c(-c3ccccc3)noc2C)c1 | 5.3% | 20.0 | -4.6%
SMILES | ALDH1A1 inh | PNC assembly inh | HPGD inh
COc1ccc(-c2csc(CCn3nc(C)cc3C)n2)cc1 | 1.7% | x | x
O=C(Nc1cc(C(F)(F)F)cc(C(F)(F)F)c1)c1ccc(Cn2cc(C(F)(F)F)ccc2=O)cc1 | -3.9% | 49.4 | -9.5%
Cc1c(Cl)cccc1Nc1ccccc1C(=O)O | 12.2% | x | 14.1µM*
CCOc1ccc(C(=O)NCCc2ccc3c(c2)OCCO3)cc1 | 11.7% | x | x
CC1(C)OC(C)(C)/C(=C/Nc2ccccc2)C1=O | -3.8% | 154.6 | -14.9%
CCCCc1ccc(S(=O)(=O)Nc2cc(C)on2)cc1 | 2.5% | -11.1 | -15.3%
COc1ccc(CN2CCNC(=O)C2CC(=O)N2CCCCO2)c(OC)c1 (stereo not drawn) | -2.1% | x | x
COc1cc(/C=C(\C#N)C(=O)NC2CCCCC2C)ccc1OS(=O)(=O)c1ccc(C)cc1 (stereo not drawn) | 8.91µM* | u | u
CCOC(=O)CCC(NC(=O)CCCC(=O)NC(CCC(=O)OCC)C(=O)OCC)C(=O)OCC (stereo not drawn) | 7.8% | -8.1 | -7.1%
O=C(Nc1cccc2ncccc12)c1cccnc1 | -1.5% | 17.2 | -9.9%
Cn1cc(-c2ccccc2C(N)=O)c(=O)c2ccccc21 | -2.4% | x | x
O=C(Nc1nnc(-c2ccc(F)cc2)o1)c1cccc([N+](=O)[O-])c1 | 5.3% | x | x
O=C1CCC(=O)N1c1ccccc1-c1ccccc1 | 5.4% | u | -4.1%
COc1cccc(NC(=O)C23CCC(C)(C(=O)O2)C3(C)C)c1 (stereo not drawn) | -6.0% | 31.7 | -13.4%
O=C(/C=C/c1ccc(Br)cc1)N1CCN(c2cccc(C(F)(F)F)c2)CC1 | 19.8% | u | u
O=C1c2ccccc2C(=O)c2c1oc(C(F)(F)F)c2C(=O)c1ccccc1 | u | -24.5 | -16.1%
CCn1c(-c2ccc(F)cc2)n[nH]c1=S | -8.9% | 14.2 | -10.8%
COc1ccc(CCNC(=O)C2CCN(S(=O)(=O)N3CCC4(CC3)OCCO4)CC2)cc1OC | u | -27.4 | -5.3%
C[C@@H]1NC(=O)c2cc([N+](=O)[O-])cc(I)c2NCC[C@@H](C(N)=O)NC(=O)[C@H](CC(N)=O)NC1=O | -4.8% | -103.5* | -10.9%
CCN(Cc1ccccc1)C(=O)CSc1nc(C)cc(C)c1C#N | -2.7% | 22.7 | -1.9%
COc1ccc(Cl)c(Cn2c(NCCCO)nc3c2c(=O)n(C)c(=O)n3C)c1 | -2.6% | 20.4 | -2.1%
COC(=O)c1ccc(C(=O)NC(=S)Nc2nc3c(s2)CC(C)CC3)cc1 (stereo not drawn) | u | 53.7 | -13.3%
CC(c1ccncn1)N(C)Cc1nc(-c2ccc(C(F)(F)F)cc2)no1 (stereo not drawn) | -85.3% | x | x
COc1ccc(C2OC(=O)CC2C(=O)NCc2ccccc2Cl)cc1OC (stereo not drawn) | 0.4% | x | x
CC(=O)N(c1ccccc1)C1SC(=O)N(c2ccccc2)C1=O (stereo not drawn) | 0.631µM* | -0.6 | -15.3%
SMILES | ALDH1A1 inh | PNC assembly inh | HPGD inh
COc1ccc(NC(=S)NNC(=O)OC(C)(C)C)cc1OC | u | 5.4 | -17.6%
S=C1NC2=C(CCCC2)C2(CCCCC2)N1 | 0.316µM* | 319.9 | -13.4%
CCOC(=O)C1=C(c2ccccc2)NC(=S)NC1c1cccc([N+](=O)[O-])c1 (stereo not drawn) | 0.891µM* | -20.1 | x
Cc1csc(NC(=O)CSc2nnc(Cn3c(=O)sc4ccccc43)n2-c2ccccc2)n1 | u | -14.6 | -22.3%
CCc1cccc2c(C(=O)COC(=O)c3ccc([N+](=O)[O-])s3)c[nH]c12 | 12.6µM* | 7.4 | -12.3%
CCOc1ccc2cc(C#N)c(SCC(=O)NC(C)CC)nc2c1 (stereo not drawn) | 7.3% | -27.4 | -22.7%
CC(NC(=O)c1ccccc1)C(c1cccs1)N1CCOCC1 (stereo not drawn) | -7.8% | 9.0 | -4.3%
C/C(=N\NC(=O)COc1ccc(C)cc1C(C)C)c1ccc(-n2ccnc2)cc1 | -7.6% | -22.2 | -13.9%
CCOc1ccc(N(CC(=O)Nc2ccc(OC)cc2)S(C)(=O)=O)cc1 | 17.8µM* | -9.9 | -9.8%
COc1cc2c(cc1NC(=O)c1cccnc1)CCCC2 | 28.2µM* | -0.3 | -1.5%
CC1(C)CC(=O)C(CC2=C(O)CC(C)(C)CC2=O)=C(O)C1 | 8.91µM* | u | -11.6%
COc1ccc(Oc2ncc3nc(CCc4ccccc4)c(=O)n(CCC#N)c3n2)cc1 | u | x | -27.2%
COc1ccc(Oc2ncc3nc(C)c(=O)n(Cc4ccc(F)cc4)c3n2)cc1 | 25.1µM* | x | -18.7%
